Measured values from PubChem BioAssay (NCATS).
Inconclusive results are not listed. Entries that show only a call come without a potency. Calls of active or inactive are those of the source. Unless noted, calls follow the shape of the full dose curve.

How the values were obtained:
[1] = molecular target: Bile acid receptor (Homo sapiens) (UniProt Q96RI1); assay: qHTS assay for small molecule antagonists of farnesoid X receptor signaling (AID 588526)
In short: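 Concentration-response titrations were fitted to the Hill equation for half-maximal inhibition and maximal response, with data normalised to 50 uM chenodeoxycholic acid and DMSO control wells. Cells: FXR-UAS-bla HEK293T, dialyzed FBS.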

[2] = molecular target: Glucocorticoid receptor (Homo sapiens) (UniProt P04150); assay: qHTS assay for small molecule antagonists of glucocorticoid receptor signaling (AID 588533; active = well fitted inhibition curve with a large enough effect in the signal ratio, with a control signal flat, not every such curve was filed as active; the % refers to the signal ratio;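 also: cells stimulated with 2 nM dexamethasone as agonist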)
In short: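 Antagonist-mode qHTS: compound titrations added to GRE-bla HeLa cells, then dexamethasone 2 nM final; 18 h, 37 C. CCF4 FRET fluorescence normalized to dexamethasone and DMSO; IC50 from Hill fit.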

[3] = qHTS assay for small molecule antagonists of peroxisome proliferator-activated receptor delta signaling (AID 588535; active = well fitted inhibition curve with a large enough effect in the signal ratio, with a control signal flat, not every such curve was filed as active; the % refers to the signal ratio;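 as to max response: cells co-treated with a PPAR-delta agonist as stimulator during compound exposure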); settings: HEK293T PPARd-UAS-bla, beta-lactamase FRET ratio, 18 h; 460 nm channel
In short: (§1)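 Inhibition of PPAR-delta response element-driven beta-lactamase expression is measured in HEK293T cells exposed to a compound titration series for 18 hrs at 37 C. Half-maximal inhibition comes from Hill equation fitting.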

[4] = molecular target: Peroxisome proliferator-activated receptor delta (Homo sapiens) (UniProt Q03181); assay: as above
In short: as §1

[5] = molecular target: Vitamin D3 receptor (Homo sapiens) (UniProt P11473); assay: qHTS assay for small molecule antagonists of vitamin D receptor signaling (AID 588541);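 also: receptor activated by calcitriol during compound treatment; series mostly up to about 77 µM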
In short: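 VDR-UAS-bla HEK293T cells (2000/well, 2% charcoal-stripped FBS) were treated with titrated compounds plus 1-alpha,25-dihydroxyvitamin D3 (50 nM or 3 nM final) for 16 h at 37 C. CCF4 beta-lactamase fluorescence was read; Hill fits gave IC50.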

[6] = molecular target: Vitamin D3 receptor (Homo sapiens) (UniProt P11473); assay: qHTS assay for small molecule agonists of vitamin D receptor signaling (AID 588543)
In short: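 Agonist-mode beta-lactamase reporter: HEK293T VDR-UAS-bla cells in charcoal-stripped 2% FBS, compound series 16 h 37 C, CCF4 2 h RT. EC50 from Hill fit, scaled against DMSO and 50 nM calcitriol control.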

[7] = qHTS assay for small molecule agonists of retinoid X receptor alpha signaling (AID 588544); settings: HEK293T RXRa-UAS-bla, beta-lactamase reporter, 18 h; 530 nm emission
[8] = molecular target: Retinoic acid receptor RXR-alpha (Homo sapiens) (UniProt P19793); assay: as above
[9] = molecular target: Thyroid hormone receptor beta (Homo sapiens) (UniProt P10828); assay: qHTS assay for small molecule agonists of thyroid hormone receptor beta signaling (AID 588545)
In short: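 Agonist activity was read as beta-lactamase CCF4 fluorescence (405 ex, 460/530 em), scaled between DMSO (0%) and 10 nM T3 (100%), then Hill-fitted for EC50 and efficacy. HEK 293 TR-UAS-bla cells in 2% charcoal/dextran FBS medium were exposed 18 h at 37 C.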

[10] = qHTS assay for small molecule antagonists of retinoid X receptor alpha signaling (AID 588546; active = well fitted inhibition curve with a large enough effect in the signal ratio, with a control signal flat, not every such curve was filed as active; the % refers to the signal ratio;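 also: cells stimulated with 9-cis-retinoic acid as agonist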); settings: HEK293T RXRa-UAS-bla, beta-lactamase ratio, antagonist mode; measured here: W530 green channel, cytotoxicity proxy
In short: (§2)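 Beta-lactamase reporter inhibition, read as CCF4 fluorescence ratio (ex 405, em 460/530 nm) after 2 h at RT. HEK293T UAS-bla cells, 2500/well, were stimulated with 9-cis-RA at 500 or 100 nM final alongside test compound for 18 h at 37 C.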

[11] = molecular target: Retinoic acid receptor RXR-alpha (Homo sapiens) (UniProt P19793); assay: as above; settings: HEK293T RXRa-UAS-bla, beta-lactamase ratio, antagonist mode
In short: as §2

[12] = molecular target: Thyroid hormone receptor beta (Homo sapiens) (UniProt P10828); assay: qHTS assay for small molecule antagonists of thyroid hormone receptor beta signaling (AID 588547; active = well fitted inhibition curve with a large enough effect in the signal ratio, with a control signal flat, not every such curve was filed as active; the % refers to the signal ratio;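 also: cells stimulated with 0.4 nM T3 agonist during compound exposure; series mostly up to about 77 µM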); settings: TR-UAS-bla HEK293, beta-lactamase ratio, antagonist mode, 18 h
In short: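 TR-UAS-bla GripTite HEK293 cells in 2% charcoal/dextran FBS medium were preincubated 4 h at 37 C, given compound (0.59 nM to 92 uM) plus 0.4 nM T3 (final) for 18 h, then CCF4 for 2 h at RT; Hill fit gave IC50.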

[13] = molecular target: Voltage-gated inwardly rectifying potassium channel KCNH2 (Homo sapiens) (UniProt Q12809); assay: qHTS Assay for Small Molecule Inhibitors of the Human hERG Channel Activity (AID 588834; active = well fitted inhibition curve with a large enough effect;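 also: lower thallium flux fluorescence means stronger hERG block; nearly all actives have a fitted effect of over 50% in size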; also: potency is read from the fitted curve at half-maximal effect)
In short: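 hERG block measured as reduced thallium-dye (FluxOR) fluorescence after stimulation buffer addition, read over 2 min. Cells were hERG-BacMam-transduced U2OS exposed to compound ~10 min […]; concentration-response fitted with Hill equation for AC50.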

[14] = qHTS assay for small molecule activators of the p53 signaling pathway (AID 651743; active = well fitted activation curve with a large enough effect in the signal ratio, not every such curve was filed as active; the % refers to the signal ratio; also: series mostly up to about 92 µM); settings: HCT-116 p53RE-bla, beta-lactamase FRET ratio, 16 h; stronger effect = higher value
In short: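 Agonist-mode quantitative HTS in HCT-116 cells carrying a p53-response-element beta-lactamase reporter; 16 h compound treatment at 37 C, then FRET substrate loading for 2 h at room temperature and fluorescence read.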

[15] = qHTS assay for small molecule disruptors of the mitochondrial membrane potential - 1 hr assay (AID 651754); also: nearly all actives have a fitted effect of over 35% in size
In short: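 Loss of mitochondrial potential shifts the cationic dye from red mitochondrial aggregates to green cytoplasmic monomers. Cells (HepG2) are treated with compound for 1 hr before a 30 min dye incubation at 37C.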

[16] = molecular target: Glucocorticoid receptor (Homo sapiens) (UniProt P04150); assay: qHTS assay for small molecule agonists of glucocorticoid receptor signaling (AID 588532; active = well fitted curve in the direction sought with a large enough effect in the signal ratio, with a control signal flat; the % refers to the signal ratio); settings: HeLa MMTV-bla, beta-lactamase ratio, agonist, 18 h; stronger effect = higher value; percent of dexamethasone control, DMSO zero
In short: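 MMTV-bla HeLa, beta-lactamase reporter; medium with 1% charcoal/dextran-stripped FBS; cpds up to 92 uM, 18 h, 37 C; CCF4 readout 460/530 nm; Hill fit → EC50, efficacy vs 0.1 uM dexamethasone = 100%.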

[17] = molecular target: Peroxisome proliferator-activated receptor gamma (Homo sapiens) (UniProt P37231); assay: qHTS assay for small molecule agonists of peroxisome proliferator-activated receptor gamma signaling (AID 588536; active = well fitted curve in the direction sought with a large enough effect in the signal ratio, with a control signal flat, not every such curve was filed as active; the % refers to the signal ratio)
In short: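 Beta-lactamase reporter read-out: CCF4 fluorescence (ex 405, em 460/530 nm) after 2 h at RT. HEK293 GeneBLAzer cells were treated for 16 h at 37 C. Hill fits gave EC50 and efficacy versus 2 uM rosiglitazone (100%) and DMSO (0%).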

[18] = qHTS assay for small molecule agonists of the antioxidant response element (ARE) signaling pathway (AID 651741; active = well fitted activation curve with a large enough effect in the signal ratio; the % refers to the signal ratio)
In short: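 Reporter: beta-lactamase under ARE, stably in HepG2. Exposure: 16 h, 37 C, compounds delivered in DMSO by pin tool after 5 h cell preincubation. Readout: FRET substrate fluorescence after 2 h at RT.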

[19] = qHTS assay for small molecule activators of the nuclear factor-kappa B (NF-kB) signaling pathway (AID 651749; active = well fitted activation curve with a large enough effect in the signal ratio; the % refers to the signal ratio; also: series mostly up to about 77 µM); settings: NF-kB-bla ME-180 cells, beta-lactamase FRET ratio, 16 h; stronger effect = higher value
In short: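 Human ME-180 cervical cells with an NF-kB-bla construct; compounds added via 23 nL pin transfer, DMSO as vehicle; incubation 16 hr. Reporter activity measured by FRET disruption.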

[20] = molecular target: Peroxisome proliferator-activated receptor gamma (Homo sapiens) (UniProt P37231); assay: qHTS assay for small molecule antagonists of peroxisome proliferator-activated receptor gamma signaling (AID 588537; active = well fitted inhibition curve with a large enough effect in the signal ratio, with a control signal flat, not every such curve was filed as active; the % refers to the signal ratio;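 also: reporter cells co-stimulated with 50 nM rosiglitazone agonist during compound treatment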)
In short: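 Compounds are tested as concentration series for inhibition of rosiglitazone-driven (50 nM) reporter expression in GeneBLAzer PPAR-gamma-UAS-bla HEK293 cells. After 16 h at 37 C, CCF4 substrate is added for 2 h at room temperature and blue/green fluorescence is measured.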

Chain of Bile acid receptor (Homo sapiens) (Q96RI1 whole entry, looked up): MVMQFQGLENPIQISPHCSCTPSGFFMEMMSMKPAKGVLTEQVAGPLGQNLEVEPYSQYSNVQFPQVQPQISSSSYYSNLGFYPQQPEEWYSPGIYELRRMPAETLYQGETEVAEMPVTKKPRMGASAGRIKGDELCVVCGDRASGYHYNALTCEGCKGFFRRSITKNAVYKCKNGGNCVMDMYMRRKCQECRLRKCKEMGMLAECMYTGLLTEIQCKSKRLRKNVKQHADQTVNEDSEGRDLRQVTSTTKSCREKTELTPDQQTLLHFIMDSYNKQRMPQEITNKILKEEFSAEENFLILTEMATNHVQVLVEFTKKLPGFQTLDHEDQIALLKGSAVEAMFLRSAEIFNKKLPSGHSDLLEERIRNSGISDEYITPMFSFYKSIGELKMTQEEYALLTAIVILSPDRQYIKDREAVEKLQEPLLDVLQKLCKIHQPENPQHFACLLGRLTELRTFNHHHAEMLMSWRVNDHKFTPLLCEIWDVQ
Chain of Retinoic acid receptor RXR-alpha (Homo sapiens) (P19793 whole entry, looked up): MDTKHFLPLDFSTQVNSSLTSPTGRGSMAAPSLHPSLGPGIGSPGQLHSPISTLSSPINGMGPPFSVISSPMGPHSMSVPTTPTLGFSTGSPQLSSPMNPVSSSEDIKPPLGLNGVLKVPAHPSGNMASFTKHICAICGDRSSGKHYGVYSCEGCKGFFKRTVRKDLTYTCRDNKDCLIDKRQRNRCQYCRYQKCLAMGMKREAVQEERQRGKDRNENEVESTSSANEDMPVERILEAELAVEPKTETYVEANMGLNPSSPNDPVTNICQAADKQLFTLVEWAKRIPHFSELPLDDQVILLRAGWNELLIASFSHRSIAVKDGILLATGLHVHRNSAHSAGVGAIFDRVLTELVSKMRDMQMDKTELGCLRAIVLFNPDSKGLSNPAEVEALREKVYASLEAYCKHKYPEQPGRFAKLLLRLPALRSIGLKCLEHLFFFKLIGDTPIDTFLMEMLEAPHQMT
Chain of Vitamin D3 receptor (Homo sapiens) (P11473 whole entry, looked up): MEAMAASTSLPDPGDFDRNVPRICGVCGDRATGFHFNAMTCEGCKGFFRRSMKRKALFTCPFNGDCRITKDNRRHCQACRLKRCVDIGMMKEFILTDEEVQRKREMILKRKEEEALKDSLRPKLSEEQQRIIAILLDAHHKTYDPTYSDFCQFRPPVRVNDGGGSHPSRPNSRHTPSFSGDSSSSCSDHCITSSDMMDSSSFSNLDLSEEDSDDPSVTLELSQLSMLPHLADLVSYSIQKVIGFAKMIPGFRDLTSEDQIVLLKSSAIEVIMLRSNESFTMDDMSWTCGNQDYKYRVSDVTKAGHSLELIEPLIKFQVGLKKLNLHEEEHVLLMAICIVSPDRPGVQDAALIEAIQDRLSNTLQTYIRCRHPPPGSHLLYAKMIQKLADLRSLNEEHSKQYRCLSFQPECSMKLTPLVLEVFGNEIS
Chain of Peroxisome proliferator-activated receptor gamma (Homo sapiens) (P37231 whole entry, looked up): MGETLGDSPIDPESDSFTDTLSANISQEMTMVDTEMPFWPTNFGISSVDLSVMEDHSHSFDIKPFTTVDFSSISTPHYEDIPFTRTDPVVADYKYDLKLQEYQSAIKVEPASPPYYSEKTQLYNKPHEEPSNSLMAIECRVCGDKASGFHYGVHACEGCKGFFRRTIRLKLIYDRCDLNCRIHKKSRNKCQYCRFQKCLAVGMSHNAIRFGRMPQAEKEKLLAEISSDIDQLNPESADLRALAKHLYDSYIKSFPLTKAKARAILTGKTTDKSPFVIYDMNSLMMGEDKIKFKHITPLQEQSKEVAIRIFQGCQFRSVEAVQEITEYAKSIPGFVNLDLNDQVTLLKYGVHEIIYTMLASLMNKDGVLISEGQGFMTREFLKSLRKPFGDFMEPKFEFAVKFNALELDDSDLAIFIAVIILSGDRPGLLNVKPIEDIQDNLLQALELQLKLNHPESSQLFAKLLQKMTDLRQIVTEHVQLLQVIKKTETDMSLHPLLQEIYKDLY
Chain of Thyroid hormone receptor beta (Homo sapiens) (P10828 whole entry, looked up): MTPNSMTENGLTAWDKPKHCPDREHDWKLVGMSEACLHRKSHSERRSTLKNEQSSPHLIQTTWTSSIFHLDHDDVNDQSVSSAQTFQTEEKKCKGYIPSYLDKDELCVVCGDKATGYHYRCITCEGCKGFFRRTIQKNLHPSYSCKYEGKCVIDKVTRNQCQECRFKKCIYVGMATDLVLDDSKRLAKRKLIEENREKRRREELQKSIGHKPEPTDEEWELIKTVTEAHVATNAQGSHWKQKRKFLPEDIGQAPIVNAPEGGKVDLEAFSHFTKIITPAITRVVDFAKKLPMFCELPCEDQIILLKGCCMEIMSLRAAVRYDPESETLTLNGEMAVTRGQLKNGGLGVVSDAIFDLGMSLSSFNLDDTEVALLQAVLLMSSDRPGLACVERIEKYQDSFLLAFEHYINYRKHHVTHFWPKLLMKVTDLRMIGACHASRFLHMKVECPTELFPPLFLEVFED
Chain of Glucocorticoid receptor (Homo sapiens) (P04150 whole entry, looked up): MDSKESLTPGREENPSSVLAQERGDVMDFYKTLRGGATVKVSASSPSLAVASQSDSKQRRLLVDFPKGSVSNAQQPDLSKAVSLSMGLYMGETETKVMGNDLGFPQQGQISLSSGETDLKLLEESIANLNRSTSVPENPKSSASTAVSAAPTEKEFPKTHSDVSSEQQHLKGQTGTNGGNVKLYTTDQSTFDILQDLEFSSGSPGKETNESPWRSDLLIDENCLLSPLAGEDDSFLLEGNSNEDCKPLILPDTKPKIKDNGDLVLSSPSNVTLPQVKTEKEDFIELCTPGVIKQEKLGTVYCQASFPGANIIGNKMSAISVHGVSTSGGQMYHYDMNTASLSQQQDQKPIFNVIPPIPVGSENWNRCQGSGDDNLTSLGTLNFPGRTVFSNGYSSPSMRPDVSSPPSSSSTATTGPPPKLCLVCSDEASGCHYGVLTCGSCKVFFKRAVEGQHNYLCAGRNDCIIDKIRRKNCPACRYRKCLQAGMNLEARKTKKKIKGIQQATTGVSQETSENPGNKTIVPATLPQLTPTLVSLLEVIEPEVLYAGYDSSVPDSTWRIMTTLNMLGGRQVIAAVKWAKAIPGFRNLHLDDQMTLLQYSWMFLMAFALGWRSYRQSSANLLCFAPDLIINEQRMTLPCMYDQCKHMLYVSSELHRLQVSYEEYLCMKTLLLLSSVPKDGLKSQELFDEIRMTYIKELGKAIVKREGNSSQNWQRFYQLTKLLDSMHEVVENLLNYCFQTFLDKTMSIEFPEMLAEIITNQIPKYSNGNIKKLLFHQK
Chain of Voltage-gated inwardly rectifying potassium channel KCNH2 (Homo sapiens) (Q12809 whole entry, looked up): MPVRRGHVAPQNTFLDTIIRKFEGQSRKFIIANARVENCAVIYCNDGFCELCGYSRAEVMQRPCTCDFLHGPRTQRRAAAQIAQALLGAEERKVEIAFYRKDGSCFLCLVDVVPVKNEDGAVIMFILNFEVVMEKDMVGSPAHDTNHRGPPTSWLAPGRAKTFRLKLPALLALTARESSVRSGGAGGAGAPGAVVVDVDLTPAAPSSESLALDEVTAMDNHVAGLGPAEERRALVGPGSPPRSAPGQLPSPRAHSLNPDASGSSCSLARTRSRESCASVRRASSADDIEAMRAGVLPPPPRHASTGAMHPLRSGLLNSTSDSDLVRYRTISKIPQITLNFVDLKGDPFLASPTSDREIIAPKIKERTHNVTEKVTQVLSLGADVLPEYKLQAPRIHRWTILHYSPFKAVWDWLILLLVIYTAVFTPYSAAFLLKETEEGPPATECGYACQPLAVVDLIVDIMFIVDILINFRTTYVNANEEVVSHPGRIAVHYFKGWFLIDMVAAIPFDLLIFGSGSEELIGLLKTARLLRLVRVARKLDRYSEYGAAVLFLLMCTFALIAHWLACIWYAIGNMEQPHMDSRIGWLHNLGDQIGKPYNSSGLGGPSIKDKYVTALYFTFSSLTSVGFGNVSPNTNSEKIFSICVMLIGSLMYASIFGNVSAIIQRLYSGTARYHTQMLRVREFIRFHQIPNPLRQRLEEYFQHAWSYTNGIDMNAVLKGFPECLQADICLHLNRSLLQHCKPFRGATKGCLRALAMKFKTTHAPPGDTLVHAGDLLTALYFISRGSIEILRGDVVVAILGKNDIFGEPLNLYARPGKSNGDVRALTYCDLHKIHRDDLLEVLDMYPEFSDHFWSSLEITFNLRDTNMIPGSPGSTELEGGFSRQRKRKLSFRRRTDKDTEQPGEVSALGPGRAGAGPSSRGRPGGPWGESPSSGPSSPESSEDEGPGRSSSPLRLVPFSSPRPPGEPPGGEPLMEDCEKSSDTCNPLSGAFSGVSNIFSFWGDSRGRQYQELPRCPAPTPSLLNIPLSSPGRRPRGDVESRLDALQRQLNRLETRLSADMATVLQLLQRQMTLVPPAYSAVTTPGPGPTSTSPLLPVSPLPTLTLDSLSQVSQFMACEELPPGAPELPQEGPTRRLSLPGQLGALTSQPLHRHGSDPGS
Chain of Peroxisome proliferator-activated receptor delta (Homo sapiens) (Q03181 whole entry, looked up): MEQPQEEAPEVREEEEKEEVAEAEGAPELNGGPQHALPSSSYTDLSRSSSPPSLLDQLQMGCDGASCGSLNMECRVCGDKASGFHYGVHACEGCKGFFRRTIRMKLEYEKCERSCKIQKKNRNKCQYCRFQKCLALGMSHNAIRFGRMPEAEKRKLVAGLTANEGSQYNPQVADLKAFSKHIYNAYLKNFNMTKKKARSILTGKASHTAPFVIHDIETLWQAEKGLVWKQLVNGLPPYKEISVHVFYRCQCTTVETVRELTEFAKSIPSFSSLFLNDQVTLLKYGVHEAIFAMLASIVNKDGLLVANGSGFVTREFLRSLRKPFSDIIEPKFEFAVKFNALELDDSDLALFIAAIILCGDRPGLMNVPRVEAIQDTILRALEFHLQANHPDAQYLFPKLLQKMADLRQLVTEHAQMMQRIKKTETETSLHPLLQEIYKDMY

| SMILES | outcome [1] | outcome [2] | max response [3] [%] | Potency [4] | outcome [5] | outcome [6] | max response [7] [%] | outcome [8] | outcome [9] | max response [10] [%] | max response [11] | activity change % (negative = inhibition) [12] | Potency [13] | activation [14] | Potency [15] | activation [16] | outcome [17] | Potency [18] | activation [19] | outcome [20] |
| --- | --- | --- | --- | --- | --- | --- | --- | --- | --- | --- | --- | --- | --- | --- | --- | --- | --- | --- | --- | --- |
| CCCCCCC(=O)O | inactive | inactive | -11.6 | inactive | inactive | inactive | -3.5 | inactive | inactive | -1.09 | 7.92% (inactive) | -7.74% (inactive) | inactive | -5.16% (inactive) | inactive |  |  |  |  |  |
| C1CCOC1 | inactive | inactive |  |  | inactive | inactive | -14.4 | inactive |  | -8.68 | 0.04% (inactive) |  | inactive | 1.06% (inactive) |  | 0.528% (inactive) | inactive | inactive | 1.14% (inactive) |  |
| CC(C)CCOC(=O)/C=C/c1ccccc1 | inactive |  | 17.3 | inactive | inactive |  | 7.69 | inactive | inactive | 5.75 | -10.7% (inactive) | -18.5% (inactive) | 22.4 µM (active) | 1.36% (inactive) |  | -0.0444% (inactive) | inactive |  | -1.28% (inactive) |  |
| FC(F)(F)c1ccccc1Cl | inactive |  | 25.6 | inactive | inactive | inactive | -12.9 | inactive | inactive | -4.91 | -5% (inactive) |  | inactive | 1.57% (inactive) | inactive | 6.11% (inactive) | inactive | inactive | -0.494% (inactive) | inactive |
| CCOCCOCC | inactive | inactive | -23 |  | inactive | inactive | -9.35 | inactive | inactive | -9.02 | 1.41% (inactive) | 12.3% (inactive) | inactive | 0.0371% (inactive) | inactive |  | inactive | inactive | -0.436% (inactive) | inactive |
| CC1CCC2CC1C2(C)C (stereo not given) | inactive | inactive |  |  |  |  | -0.475 | inactive |  | 8.6 | 9.66% (inactive) | 12.3% (inactive) | inactive | -0.467% (inactive) | inactive | -2.14% (inactive) | inactive | inactive | -0.9% (inactive) | inactive |
| CNC(=O)c1ccccc1 | inactive |  | 1.71 |  |  | inactive | -5.28 | inactive |  | -1.2 | 15.4% (inactive) | -4.06% (inactive) | inactive | 1.09% (inactive) | inactive | -1.59% (inactive) | inactive | inactive | -1.22% (inactive) | inactive |
| CCCCCO | inactive |  | -5.82 |  | inactive | inactive | -7.88 | inactive | inactive | -5.62 | 1.09% (inactive) | 2.41% (inactive) | inactive | 0.0408% (inactive) | inactive | 4.01% (inactive) |  | inactive | -0.261% (inactive) |  |
| COc1cccc2sc(N)nc12 | inactive |  | -34.4 | inactive | inactive | inactive | 2.8 | inactive | inactive | -11.1 | -10.9% (inactive) | -20.5% (inactive) | inactive |  | inactive |  | inactive | inactive | 0.198% (inactive) |  |
| NC(=O)/N=N/C(N)=O | inactive | inactive | -25.3 | inactive | inactive | inactive | -17.5 | inactive | inactive | -9.97 | -2.12% (inactive) |  | inactive | -0.505% (inactive) | inactive |  | inactive |  | 2.36% (inactive) | inactive |
| CCCCC(C=O)CC (stereo not given) | inactive | inactive | -2.18 | inactive | inactive | inactive | 4.08 | inactive | inactive | 2.69 | 7.22% (inactive) | 14.6% (inactive) | inactive |  |  |  | inactive | inactive | -0.855% (inactive) |  |
| CC(C)(C)OC=O | inactive | inactive |  |  | inactive | inactive | -9.54 | inactive |  | -10.7 | 2.16% (inactive) | -8.86% (inactive) | inactive | -3.33% (inactive) | inactive |  | inactive | inactive |  | inactive |
| O=CNc1ccccc1 | inactive | inactive |  |  |  | inactive | -8.25 | inactive | inactive | 2.83 | 1.7% (inactive) |  | inactive |  | inactive | -0.553% (inactive) | inactive |  |  | inactive |
| C(=C/c1ccccc1)/c1ccccc1 | inactive |  | 11.7 | inactive | inactive |  | -10 | inactive | inactive | -6.97 | -3.93% (inactive) | -6.07% (inactive) |  | -2.17% (inactive) | inactive |  | inactive |  | -0.123% (inactive) | inactive |
| O=C(O)c1ccccc1[N+](=O)[O-] | inactive | inactive |  |  | inactive | inactive | -10.1 | inactive |  | -4.69 | 2.43% (inactive) | 6.51% (inactive) | inactive | 2% (inactive) | inactive | 7.49% (inactive) | inactive |  | 0.408% (inactive) | inactive |
